# Results from PubChem BioAssay (NCATS).
# Records with an inconclusive call do not appear. Activity calls are given as the source filed them. Unless noted, the call rests on the fitted dose curve; in most records, active means well fitted curve in the direction sought with a large enough effect; inconclusive means small, poorly fitted or top-dose-only effect, or another doubt; inactive means no such curve, though single readings can be large; an effect the other way counts as inactive or inconclusive.
# Assays:
# [1] = Primary qHTS for inhibitors of nuclear receptor binding SET domain protein 2 (NSD2) in an isogenic RCH-ACV NSD2 p.E1099K mutant (9B) (AID 1645876); further: nearly all actives have a fitted effect of over 70% in size; further: potency means the concentration at half of the fitted maximal effect
# [2] = molecular target: Glutathione peroxidase 1 (Homo sapiens) (UniProt P07203); test: Primary qHTS Assay for Inhibitors of Recombinant Selenoprotein Glutathione Peroxidase 1 (GPX1) (AID 1845191); further: nearly all actives have a fitted effect of over 65% in size
# Sequence of Glutathione peroxidase 1 (Homo sapiens) (P07203 whole entry, looked up): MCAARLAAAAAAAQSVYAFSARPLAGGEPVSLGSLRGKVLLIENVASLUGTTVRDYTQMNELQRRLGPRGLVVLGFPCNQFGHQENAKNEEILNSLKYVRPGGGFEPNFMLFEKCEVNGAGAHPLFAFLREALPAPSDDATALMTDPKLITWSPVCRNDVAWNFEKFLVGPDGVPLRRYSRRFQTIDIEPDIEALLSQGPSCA
# Procedure, shortened: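 Recombinant GPX1 (10 nM final) was preincubated with compound for 30 min at room temperature, then reacted with 1 mM GSH, 0.5 mM CHP, 0.5 mM NADPH and 100 nM glutathione reductase; NADPH fluorescence (340/450 nm) was read at 0 and 15 min.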
# [3] = qHTS drug screen for cell cycle checkpoint inhibitors in PARPi-resistant BRCA-mutant ovarian cancer cell lines. (AID 1963452; calls by dose curve); conditions: PEO1/OlaR viability, CellTiter-Glo luminescence, 96 h, stronger effect = lower value
# Procedure, shortened: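 PEO1, PEO4 and PEO1/OlaR ovarian cancer cells, 600 per well, exposed 96 h at 37C to a dilution series. Viability read by CellTiter-Glo luminescence, normalized to DMSO and empty wells; activity summarized as Z-AUC.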
# [4] = qHTS Assay for Lipid Storage Modulators (AID 1519; calls by dose curve; on activity change, negative = inhibition: on the % scale 0 is the no-effect control and ±100 the full control effect); conditions: Drosophila S3 cells, BODIPY lipid droplet/cell ratio, laser cytometry, cells loaded with oleic acid; for activity change, negative = inhibition: at 57.5 µM (top of the series)
# Procedure, shortened: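 Cells seeded at 5,000 per well were treated with compounds over a concentration series and loaded with oleic acid (400 uM, as added). Lipid droplet fluorescence (488 nm excitation, 500-530 nm channel) was read by laser-scanning cytometry and normalized to 20 uM Triacsin C.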
# [5] = molecular target: DNA repair nuclease/redox regulator APEX1 (Homo sapiens) (UniProt P27695); test: qHTS Validation Assay for Inhibitors of the Human Apurinic/apyrimidinic Endonuclease 1 (APE1) (AID 1705;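 further: TAMRA fluorescence gain over two minutes as APE1 cuts a quenched THF abasic duplex; on the % scale 0 is the no-effect control and ±100 the full control effect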)
# Sequence of DNA repair nuclease/redox regulator APEX1 (Homo sapiens) (P27695 whole entry, looked up): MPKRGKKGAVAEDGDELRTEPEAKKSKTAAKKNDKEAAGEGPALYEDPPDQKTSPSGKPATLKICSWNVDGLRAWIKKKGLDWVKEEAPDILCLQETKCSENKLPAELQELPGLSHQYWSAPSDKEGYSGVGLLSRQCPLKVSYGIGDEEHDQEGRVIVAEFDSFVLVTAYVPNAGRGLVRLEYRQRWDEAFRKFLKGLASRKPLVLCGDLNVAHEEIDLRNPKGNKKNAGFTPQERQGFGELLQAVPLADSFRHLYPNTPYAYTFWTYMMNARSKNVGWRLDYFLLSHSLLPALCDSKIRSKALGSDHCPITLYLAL
# Procedure, shortened: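 Activity read as rising fluorescence (598 nm emission, 525 nm excitation) from incision of a TAMRA/BHQ-2 duplex carrying a THF abasic site (50 nM). Compound and enzyme sat 15 min at RT before substrate start; signal change between first and third 60-s reads.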
# [6] = Counterscreen for APE1 Inhibitors: Fluorescent Dye Displacement Validation Assay (AID 1707);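 further: plate controls were ThO with dsDNA and no compound for no effect and ThO without dsDNA for full effect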
# Procedure, shortened: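 Assay buffer: Tris-HCl pH7.5 with 50mM NaCl, 2 mM MgCl2, 0.01% Tween-20. Dye 250 nM, duplex 50 nM final. Readout: decrease in ThO endpoint fluorescence, 480 nm excitation, 540 nm emission.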
# [7] = qHTS for differential inhibitors of proliferation of Plasmodium falciparum line D10 (AID 1877);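 further: parasites grown with compound for 72 h before DNA staining; plate controls were vehicle wells for no effect and reference inhibitor wells for full effect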
# [8] = qHTS for differential inhibitors of proliferation of Plasmodium falciparum line Dd2 (AID 1882); conditions: Potency: Plasmodium falciparum Dd2 proliferation inhibition;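 further: plate controls were DMSO vehicle for no effect and 0.29 µM artemisinin for full effect; nearly all actives have a fitted effect of over 65% in size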
# Procedure, shortened: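 Dd2-infected erythrocytes (0.3% parasitemia, 2.5% hematocrit final) incubated with compound 72 h at 37 C, 5% CO2; lysed with saponin/Triton buffer containing SYBR Green I, incubated overnight in the dark, then read by fluorescence (485/535 nm). Normalized to 0.29 uM artemisinin and DMSO.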
# [9] = molecular target: Ferritin light chain (Equus caballus) (UniProt P02791); test: qHTS Validation Assay for Identification of Novel General Anesthetics (AID 2323); further: on the % scale 0 is the no-effect control and ±100 the full control effect
# Sequence of Ferritin light chain (Equus caballus) (P02791 2-175 limits assumed): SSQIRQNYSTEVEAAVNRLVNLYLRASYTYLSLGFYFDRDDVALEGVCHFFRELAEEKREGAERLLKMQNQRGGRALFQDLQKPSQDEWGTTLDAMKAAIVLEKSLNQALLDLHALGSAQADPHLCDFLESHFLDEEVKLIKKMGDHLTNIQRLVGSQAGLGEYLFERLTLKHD
# Procedure, shortened: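 Competitive displacement of the profluorescent anesthetic 1-AMA (50% saturated, PBS) from 10 uM apoferritin, 10 min, room temperature. Activity is normalized 380/535 nm fluorescence; concentration-response fitted with a four-parameter Hill equation.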
# [10] = molecular target: ATP-dependent DNA helicase Q1 (Homo sapiens) (UniProt P46063); test: qHTS Validation Assay for Inhibitors of RecQ-Like Dna Helicase 1 (RECQ1) (AID 2353);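 further: plate controls were DMSO vehicle for no effect and enzyme-free control for full effect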
# Sequence of ATP-dependent DNA helicase Q1 (Homo sapiens) (P46063 whole entry, looked up): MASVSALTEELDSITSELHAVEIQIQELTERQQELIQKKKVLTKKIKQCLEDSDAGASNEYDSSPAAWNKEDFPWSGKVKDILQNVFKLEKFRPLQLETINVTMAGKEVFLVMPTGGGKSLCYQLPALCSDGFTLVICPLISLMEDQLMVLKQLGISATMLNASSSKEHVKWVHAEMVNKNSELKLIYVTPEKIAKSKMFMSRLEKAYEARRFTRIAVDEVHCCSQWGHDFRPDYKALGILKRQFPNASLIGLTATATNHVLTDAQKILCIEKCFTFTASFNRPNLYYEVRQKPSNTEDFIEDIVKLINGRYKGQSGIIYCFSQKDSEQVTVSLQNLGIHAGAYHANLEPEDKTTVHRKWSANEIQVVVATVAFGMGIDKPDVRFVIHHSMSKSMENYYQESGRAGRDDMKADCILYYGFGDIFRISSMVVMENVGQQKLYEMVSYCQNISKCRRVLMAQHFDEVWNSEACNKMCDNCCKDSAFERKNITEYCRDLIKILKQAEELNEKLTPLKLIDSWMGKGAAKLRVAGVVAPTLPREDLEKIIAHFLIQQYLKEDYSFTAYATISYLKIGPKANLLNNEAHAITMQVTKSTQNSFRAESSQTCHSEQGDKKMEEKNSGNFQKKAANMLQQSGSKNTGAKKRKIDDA
# Procedure, shortened: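 50 nM RECQ1T1 preincubated 15 min with compound in Tris pH 8.0 buffer with MgCl2, DTT, Tween-20 and 2.5 ug/ml poly(dI-dC); started with 200 nM TAMRA/BHQ-2 forked duplex and 2 mM ATP. Unwinding read as fluorescence (525/598 nm), two reads 2 h apart.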
# [11] = Validation screen for small molecules that induce DNA re-replication in MCF 10A normal breast cells (AID 463097); further: 0% is about no effect; nearly all actives have a fitted effect of over 60% in size
# Procedure, shortened: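 Read-out is Hoechst total nuclear intensity by fluorescence scanning imager, flagging increased high-DNA-content nuclei. Compounds were incubated with MCF 10A cells for 48 hr (37 C, 5% CO2) before 40 min staining.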
# [12] = Quantitative high throughput screen for delayed death inhibitors of the malarial parasite plastid, 96 hour incubation (AID 488745); further: on the % scale 0 is the no-effect control and ±100 the full control effect; nearly all actives have a fitted effect of over 70% in size
# Procedure, shortened: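 Luciferase-expressing P. falciparum in erythrocytes (2% hematocrit, 0.1% parasitemia) incubated with compound for 96 h at 37 C, 5% CO2, in RPMI 1640 with 0.5% Albumax. Growth inhibition read as decreased luminescence.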
# [13] = Quantitative high throughput screen for delayed death inhibitors of the malarial parasite plastid, 48 hour incubation (AID 488752); further: on the % scale 0 is the no-effect control and ±100 the full control effect; nearly all actives have a fitted effect of over 65% in size
# Procedure, shortened: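 Erythrocytes infected with firefly luciferase-expressing P. falciparum (2% hematocrit, 0.1% parasitemia) cultured with compound for 48 h at 37 C, 5% CO2, in RPMI 1640/0.5% Albumax. Growth inhibition read as loss of luminescence.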
# [14] = molecular target: M-phase phosphoprotein 8 (Homo sapiens) (UniProt Q99549); test: qHTS Validation Assay for Inhibitors for MPP8 Chromodomain Interactions with Methylated Histone Tails (AID 488949);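 further: AlphaScreen signal from MPP8 chromodomain bound to biotinylated H3K9me3 peptide; top concentration of the series differs between compounds; on the % scale 0 is the no-effect control and ±100 the full control effect; nearly all actives have a fitted effect of over 55% in size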
# Sequence of M-phase phosphoprotein 8 (Homo sapiens) (Q99549 whole entry, looked up): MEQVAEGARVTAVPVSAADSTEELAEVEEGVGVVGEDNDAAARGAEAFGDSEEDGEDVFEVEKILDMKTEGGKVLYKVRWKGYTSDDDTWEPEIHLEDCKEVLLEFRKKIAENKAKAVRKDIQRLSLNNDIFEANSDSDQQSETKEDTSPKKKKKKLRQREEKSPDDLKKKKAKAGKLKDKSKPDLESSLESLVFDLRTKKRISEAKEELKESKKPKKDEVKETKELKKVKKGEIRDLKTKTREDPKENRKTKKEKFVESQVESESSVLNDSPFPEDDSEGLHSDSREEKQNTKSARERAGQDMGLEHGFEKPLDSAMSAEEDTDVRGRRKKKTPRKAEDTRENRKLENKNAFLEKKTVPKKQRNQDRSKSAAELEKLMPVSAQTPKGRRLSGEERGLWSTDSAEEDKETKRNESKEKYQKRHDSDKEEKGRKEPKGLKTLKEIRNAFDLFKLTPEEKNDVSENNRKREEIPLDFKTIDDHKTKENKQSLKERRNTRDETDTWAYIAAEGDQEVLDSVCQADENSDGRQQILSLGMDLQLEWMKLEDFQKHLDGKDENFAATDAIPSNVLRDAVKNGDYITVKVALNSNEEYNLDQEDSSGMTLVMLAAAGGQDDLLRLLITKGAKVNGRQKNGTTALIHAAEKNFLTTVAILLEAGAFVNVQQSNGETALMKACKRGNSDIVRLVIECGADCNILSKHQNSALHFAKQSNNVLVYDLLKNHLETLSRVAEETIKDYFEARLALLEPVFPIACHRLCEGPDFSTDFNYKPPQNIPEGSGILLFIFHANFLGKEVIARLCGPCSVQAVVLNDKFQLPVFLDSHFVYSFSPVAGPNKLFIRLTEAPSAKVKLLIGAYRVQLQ
# Procedure, shortened: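 AlphaScreen proximity signal from streptavidin donor and Ni-chelate acceptor beads (10 ug/mL each) reported binding of MPP8 to trimethyl-K9 H3(1-18) peptide, both at 50 nM. The complex formed 30 min before a 30 min compound exposure at room temperature, in PBS pH 7.4.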
# [15] = molecular target: Transient receptor potential cation channel subfamily V member 1 (Homo sapiens) (UniProt Q8NER1); test: HTS Assay for Compounds that Act as Enhancers of the Vanilloid Receptor 1 (AID 488979); further: 0% is about no effect
# Procedure, shortened: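 TRPV1-expressing cells loaded with Fluo-8 calcium dye; compounds added and calcium influx read kinetically for 3 min (agonist phase), then capsaicin at EC20 added and read 2 min more for enhancement. Fluorescence ex 480/em 520 nm.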
# [16] = molecular target: Thyrotropin receptor (Homo sapiens) (UniProt P16473); test: qHTS Assay for Antagonists of the Thyroid Stimulating Hormone Receptor (AID 488980); further: 0% is about no effect
# Sequence of Thyrotropin receptor (Homo sapiens) (P16473 whole entry, looked up): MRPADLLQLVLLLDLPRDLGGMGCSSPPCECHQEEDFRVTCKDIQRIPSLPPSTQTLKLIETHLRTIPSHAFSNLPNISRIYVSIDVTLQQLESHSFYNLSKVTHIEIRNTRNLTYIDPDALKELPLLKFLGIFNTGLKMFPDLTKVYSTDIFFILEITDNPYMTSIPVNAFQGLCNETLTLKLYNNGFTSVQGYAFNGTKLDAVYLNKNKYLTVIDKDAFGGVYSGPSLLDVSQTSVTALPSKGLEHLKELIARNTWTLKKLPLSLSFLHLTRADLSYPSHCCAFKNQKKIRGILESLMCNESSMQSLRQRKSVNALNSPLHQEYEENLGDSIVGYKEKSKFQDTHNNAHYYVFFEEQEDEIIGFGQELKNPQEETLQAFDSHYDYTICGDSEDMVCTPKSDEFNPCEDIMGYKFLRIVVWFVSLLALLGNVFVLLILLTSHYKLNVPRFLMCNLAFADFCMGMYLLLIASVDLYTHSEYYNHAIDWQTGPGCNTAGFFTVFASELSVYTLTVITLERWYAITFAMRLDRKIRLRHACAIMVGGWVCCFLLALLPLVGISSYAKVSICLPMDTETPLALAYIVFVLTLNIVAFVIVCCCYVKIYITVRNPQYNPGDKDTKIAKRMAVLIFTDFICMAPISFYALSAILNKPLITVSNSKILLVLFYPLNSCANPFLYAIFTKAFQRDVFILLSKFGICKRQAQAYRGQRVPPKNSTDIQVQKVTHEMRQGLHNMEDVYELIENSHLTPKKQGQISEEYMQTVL
# Procedure, shortened: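 Inhibition of cAMP raised by EC80 TSH (4 nM final) was read by HTRF, with lysate cAMP competing against cAMP-d2 for cryptate antibody after 30 min at room temperature. The cells were transfected HEK293 held in phosphodiesterase inhibitor RO 20-1724 at 70 uM.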
# [17] = molecular target: Thyrotropin-releasing hormone receptor (Homo sapiens) (UniProt P34981); test: qHTS for Small Molecule Agonists and Allosteric Enhancers of Human TRH Receptor: Validation Screen for Agonists (AID 493127;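 active means calcium activation more than 3 SD above the typical response in the agonist read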; further: 0% is about no effect); conditions: TRH receptor agonist cell assay; at 2 µM; stronger effect = higher value
# Sequence of Thyrotropin-releasing hormone receptor (Homo sapiens) (P34981 whole entry, looked up): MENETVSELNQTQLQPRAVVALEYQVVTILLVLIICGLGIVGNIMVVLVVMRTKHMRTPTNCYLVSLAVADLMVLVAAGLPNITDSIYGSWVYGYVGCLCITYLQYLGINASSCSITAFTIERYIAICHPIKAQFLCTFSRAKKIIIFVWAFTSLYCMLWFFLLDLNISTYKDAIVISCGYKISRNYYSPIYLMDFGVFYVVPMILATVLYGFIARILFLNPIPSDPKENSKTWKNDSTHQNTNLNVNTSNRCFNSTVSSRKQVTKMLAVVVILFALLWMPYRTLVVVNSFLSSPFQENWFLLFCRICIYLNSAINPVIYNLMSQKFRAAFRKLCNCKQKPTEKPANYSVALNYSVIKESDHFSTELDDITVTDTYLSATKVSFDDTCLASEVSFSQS
# Procedure, shortened: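 TRHR cells loaded with fluo-8 calcium dye; FDSS kinetic fluorescence (Ex 480/Em 530) read at 1 s/cycle after 23 nL compound addition. Agonist-mode calcium response recorded before the 10 nM TRH (EC20) addition.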
# [18] = molecular target: Galactokinase (Homo sapiens) (UniProt P51570); test: qHTS Validation Assay for Inhibitors of Human Galactokinase (GALK) (AID 493189); further: 0% is about no effect
# Sequence of Galactokinase (Homo sapiens) (P51570 whole entry, looked up): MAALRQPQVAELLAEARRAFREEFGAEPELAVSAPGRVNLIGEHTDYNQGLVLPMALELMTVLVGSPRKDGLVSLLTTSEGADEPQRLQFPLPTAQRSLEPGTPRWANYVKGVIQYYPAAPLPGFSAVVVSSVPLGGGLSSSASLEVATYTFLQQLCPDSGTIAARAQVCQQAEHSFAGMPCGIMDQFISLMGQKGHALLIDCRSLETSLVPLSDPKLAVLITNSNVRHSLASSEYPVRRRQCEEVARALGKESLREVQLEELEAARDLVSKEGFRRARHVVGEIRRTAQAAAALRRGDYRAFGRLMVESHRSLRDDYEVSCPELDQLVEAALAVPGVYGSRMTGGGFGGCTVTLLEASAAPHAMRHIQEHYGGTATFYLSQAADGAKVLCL
# Procedure, shortened: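 Inhibition was measured as remaining ATP, detected by luciferase luminescence after a 1 h room-temperature reaction. Final conditions: 5 nM GALK, 100 uM galactose, 35 uM ATP, pH 8.0 HEPES buffer.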
# [19] = Validation screen for small molecules that induce DNA re-replication in SW480 colon adenocarcinoma cells (AID 504364); further: 0% is about no effect
# Procedure, shortened: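 SW480 cells (250/well) exposed 48 h at 37 C, 5% CO2, then Hoechst-stained 40 min. Nuclear DNA content imaged by fluorescence scanning (405 nm excitation, 500-530 nm emission); re-replication scored as increased nuclei with elevated intensity.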
# [20] = molecular target: Voltage-gated inwardly rectifying potassium channel KCNH2 (Homo sapiens) (UniProt Q12809); test: qHTS Assay for Small Molecule Inhibitors of the Human hERG Channel Activity (AID 588834);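 further: top concentration of the series differs between compounds; on the % scale 0 is the no-effect control and ±100 the full control effect; lower thallium flux fluorescence means stronger hERG block; nearly all actives have a fitted effect of over 50% in size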
# Sequence of Voltage-gated inwardly rectifying potassium channel KCNH2 (Homo sapiens) (Q12809 whole entry, looked up): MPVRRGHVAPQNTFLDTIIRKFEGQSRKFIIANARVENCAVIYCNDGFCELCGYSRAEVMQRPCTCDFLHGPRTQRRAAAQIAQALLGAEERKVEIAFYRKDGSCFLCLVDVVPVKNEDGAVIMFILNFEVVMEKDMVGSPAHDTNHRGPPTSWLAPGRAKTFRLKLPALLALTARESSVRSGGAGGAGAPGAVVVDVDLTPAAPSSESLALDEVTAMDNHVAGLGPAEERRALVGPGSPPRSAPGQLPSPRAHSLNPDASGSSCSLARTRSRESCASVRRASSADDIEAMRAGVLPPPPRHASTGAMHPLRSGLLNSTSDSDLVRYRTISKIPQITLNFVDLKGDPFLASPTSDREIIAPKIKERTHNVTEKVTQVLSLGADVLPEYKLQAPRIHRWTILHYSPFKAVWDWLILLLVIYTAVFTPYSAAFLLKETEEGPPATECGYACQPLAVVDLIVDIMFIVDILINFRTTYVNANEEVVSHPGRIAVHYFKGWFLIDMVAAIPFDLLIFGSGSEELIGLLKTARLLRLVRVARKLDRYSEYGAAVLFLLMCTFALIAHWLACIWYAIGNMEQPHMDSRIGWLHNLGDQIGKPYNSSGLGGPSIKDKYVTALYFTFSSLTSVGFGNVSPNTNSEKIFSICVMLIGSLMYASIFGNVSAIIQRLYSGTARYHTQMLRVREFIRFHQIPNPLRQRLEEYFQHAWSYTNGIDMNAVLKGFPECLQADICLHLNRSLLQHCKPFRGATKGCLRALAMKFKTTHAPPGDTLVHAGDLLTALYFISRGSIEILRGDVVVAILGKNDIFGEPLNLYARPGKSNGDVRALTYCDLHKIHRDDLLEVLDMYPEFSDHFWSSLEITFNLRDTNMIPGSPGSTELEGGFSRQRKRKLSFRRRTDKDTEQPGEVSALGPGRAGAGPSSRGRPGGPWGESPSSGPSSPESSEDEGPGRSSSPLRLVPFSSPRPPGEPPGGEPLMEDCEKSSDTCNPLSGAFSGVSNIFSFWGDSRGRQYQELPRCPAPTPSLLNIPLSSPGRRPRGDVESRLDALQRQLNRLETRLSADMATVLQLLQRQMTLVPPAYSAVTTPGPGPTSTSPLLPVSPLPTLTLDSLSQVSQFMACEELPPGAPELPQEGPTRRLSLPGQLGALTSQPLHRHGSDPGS
# Procedure, shortened: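 Kinetic FDSS fluorescence; U2OS + hERG BacMam (~100 virus particles/cell); FluxOR Tl+ flux; ~10 min cpd; AC50 (Hill).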
# [21] = measured here: PEO1 parental Z-AUC
# [22] = measured here: cell count channel max response
# [23] = measured here: lipid channel max response
compound,measurement,setting,value
O=C(Nc1cccc(C(F)(F)F)c1)c1cccc2cc(Oc3cc(CO)ncn3)ccc12,Potency,[1],inactive
same,Potency,[2],inactive
same,Z-AUC,[3],-0.478 (inactive)
same,Z-AUC,[3]; [21],-0.0588
same,Z-AUC,[3]; measured here: PEO4 Z-AUC,-0.749
Nc1n[n+]([O-])c2ccccc2[n+]1[O-],Potency,[1],18.6 µM (active)
same,Potency,[2],inactive
same,Z-AUC,[3],-0.469 (inactive)
same,Z-AUC,[3]; [21],-1.12
same,Z-AUC,[3]; measured here: PEO4 Z-AUC,-1.08
COc1ccccc1-c1cncnc1NCCN1CCOCC1,"activity change, negative = inhibition",[4],0.65% (inactive)
same,max response,[4]; [22],4.25%
same,max response,[4]; [23],4.66%
O=c1c(CCc2ccccc2)nc2cnc(N3CCNCC3)nc2n1C1CC1,"activity change, negative = inhibition",[4],2.72% (inactive)
same,max response,[4]; [22],16.7%
same,max response,[4]; [23],18.1%
O=C(NO)c1cnc(N2C[C@H]3C[C@@H]2CN3c2cc(C(F)(F)F)ccn2)nc1,Potency,[1],2.95 µM (active)
same,Potency,[2],inactive
same,Z-AUC,[3],-1 (inactive)
same,Z-AUC,[3]; [21],-1.23
same,Z-AUC,[3]; measured here: PEO4 Z-AUC,-1.32
CC(=O)[C@@]1(O)CC[C@H]2C3CCC4=CC(=O)CC[C@]4(C)C3CC[C@@]21C (stereo not given in full),"activity change, negative = inhibition",[4],1.08% (inactive)
same,max response,[4]; [22],-12.2%
same,max response,[4]; [23],-12.4%
same,Potency,[5],inactive
same,Potency,[6],inactive
same,Potency,[7],inactive
same,Potency,[8],inactive
same,outcome,[9],inactive
same,Potency,[10],inactive
same,outcome,[11],inactive
same,Potency,[12],inactive
same,Potency,[13],inactive
same,Potency,[14],inactive
same,outcome,[15],inactive
same,outcome,[16],inactive
same,activation,[17],1.5% (inactive)
same,outcome,[18],inactive
same,outcome,[19],inactive
same,Potency,[20],inactive
